Results filed as inconclusive are left out. The source made the active and inactive calls. Calls come from the whole dose curve; as a rule, active = well fitted inhibition curve with a large enough effect; inconclusive = small, poorly fitted or top-dose-only effect; inactive = no such curve, though single readings can be large or run the other way.
The compounds below were run against Luciferin 4-monooxygenase (Photinus pyralis) (UniProt P08659) (assay: FLuc inhibitory activity for the follow-up compounds in a biochemical assay with a commercial detection reagent - BriteliteTM Plus (PerkinElmer)). Details: purified FLuc, Britelite Plus luminescence; series mostly up to 38.3 µM; activity change, negative = inhibition: at the top concentration.
Sequence of Luciferin 4-monooxygenase (Photinus pyralis) (P08659 whole entry, looked up): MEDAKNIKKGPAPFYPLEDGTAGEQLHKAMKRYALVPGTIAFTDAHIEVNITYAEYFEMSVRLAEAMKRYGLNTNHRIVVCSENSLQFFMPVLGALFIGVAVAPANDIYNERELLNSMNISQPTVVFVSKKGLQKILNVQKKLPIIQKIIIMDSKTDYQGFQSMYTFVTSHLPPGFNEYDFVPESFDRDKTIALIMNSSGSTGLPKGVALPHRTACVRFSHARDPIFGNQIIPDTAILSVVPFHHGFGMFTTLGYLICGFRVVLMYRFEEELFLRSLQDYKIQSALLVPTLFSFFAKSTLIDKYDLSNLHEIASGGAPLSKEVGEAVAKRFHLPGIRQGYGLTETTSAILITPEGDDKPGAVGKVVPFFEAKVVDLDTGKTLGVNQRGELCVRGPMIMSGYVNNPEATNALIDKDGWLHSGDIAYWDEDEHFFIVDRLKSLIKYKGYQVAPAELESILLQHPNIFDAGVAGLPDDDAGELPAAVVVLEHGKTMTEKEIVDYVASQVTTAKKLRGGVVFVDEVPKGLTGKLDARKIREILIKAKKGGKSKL
Source text: NCGC Assay Overview: Firefly (Photinus pyralis) luciferase is one of the most commonly used transcriptional reporters. It is considered one of the more dynamically responsive reporters - that is, responsive to changes in reporter transcription - as it requires no post-translational modifications and is enzymatically active directly after protein synthesis (Wood, 1998). With no endogenous expression in mammalian cells and without the requirement of external excitation, it offers very little background signal, thus generally providing excellent signal to background for most assays. Previous profiling work to determine the prevalence of compounds that affect FLuc enzymatic activity (PubChem AID 411) identified that ~3% of the MLSMR library (then at ~72K) inhibited FLuc (Auld et al., 2008). […] Of the compounds identified in this profile that inhibited FLuc, 151 compounds were selected for further analysis, in an effort to better understand their mode of inhibiting FLuc. The assay described here was to determine the activity of the compounds in a FLuc assay that used a commercial formulation of detection reagent (BriteliteTM Plus; PerkinElmer).
NCGC Assay Protocol Summary: Reagents: Britelite Plus detection reagent; 50mM Tris acetate, pH 7.5; 10nM P. pyralis luciferase (Sigma #L9506) Control compounds used were two known firefly luciferase inhibitors (3-(5-(3-chlorophenyl)-1,2,4-oxadiazol-3-yl)benzoic acid and 5-(2-fluorophenyl)-3-phenyl-1,2,4-oxadiazole), and DMSO. Assay Summary: Three microliters of buffer containing firefly luciferase (final concentrations: 50mM Tris acetate, 10nM P. pyralis luciferase) are dispensed into each well of a Greiner white, solid-bottom 1536-well format plate using a flying reagent dispenser (FRD). These assay plates were then treated with 23nL of compound or DMSO using a Kalypsys pin tool, which allows for delivery of a 12-point intraplate titration of each compound to the assay plate (quantitative HTS), with final compound concentrations ranging from approximately ~38uM to 0.2nM. Three microliters of 2X Britelite Plus detection reagent was then delivered by FRD to each well. Luciferase activity was then measured using a ViewLux CCD imager (PerkinElmer), with an average exposure time of 2-30 seconds (2X binning, medium/high gain).

Compound	activity change, negative = inhibition	Potency
O=C(Nc1cccc(-c2nc3ccccc3s2)c1)c1cc(-n2cnnc2)ccc1Cl	19.7% (inactive)	
Nc1cccc(-c2nc3ccc(N)cc3s2)c1		0.798 µM (active)
O=C(Nc1ccccc1-c1nc2ccccc2s1)c1cccnc1	-12.6% (inactive)	
COc1ccc2nc(NC(=O)c3cccc(S(=O)(=O)N4CCOCC4)c3)sc2c1	20% (inactive)	
COc1ccc(C(=O)Nc2ccccc2C(=O)Nc2ccccc2C(=O)O)cc1		11.3 µM (active)
O=C(Nc1ccccc1C(=O)O)c1cccc(NC(=O)c2ccccc2Br)c1	-2.59% (inactive)	
CC(C)C(=O)Nc1cccc(C(=O)Nc2ccccc2C(=O)O)c1		17.9 µM (active)
O=C(Nc1ccccc1C(=O)O)c1cc(S(=O)(=O)Nc2ccccc2)ccc1Cl	1.24% (inactive)	
CN=c1scc(-c2ccccc2F)n1/N=C/c1ccc[nH]1		0.0798 µM (active)
COc1ccc(NS(=O)(=O)c2cccc(C(=O)Nc3ccccc3C(=O)O)c2)cc1	10.8% (inactive)	
O=C(O)c1cccc(NC(=O)c2cccc(S(=O)(=O)N3CCc4ccccc43)c2)c1	-7.51% (inactive)	
COc1ccc2nc(NC(=O)c3nc(S(=O)(=O)Cc4ccc(C)cc4)ncc3Cl)sc2c1	-19.4% (inactive)	
COc1ccc(-c2nc3ccccc3s2)cc1O		0.711 µM (active)
O=C(O)c1ccc(NC(=O)c2ccccc2NC(=O)c2cccc(Br)c2)cc1	6.03% (inactive)	
O=C(O)c1ccc(NC(=O)c2ccccc2NC(=O)c2ccccc2Cl)cc1	-8.33% (inactive)	
Nc1ccc(-c2nc3cc(N)ccc3s2)cc1		4 µM (active)
COc1ccc(-c2nc3ccccc3s2)cc1NC(=O)c1ccc(F)cc1	-25.6% (inactive)	
CCOc1ccc(C(=O)Nc2ccccc2C(=O)O)cc1		3.56 µM (active)
Cc1ccc(C(=O)Nc2ccc(C(=O)O)cc2)cc1S(=O)(=O)NCc1ccccc1	-0.493% (inactive)	
Nc1ccc(-c2nc3ccc(C(=O)O)cc3s2)cc1		0.634 µM (active)

Compound	activity change, negative = inhibition	Potency
COc1ccc(C(=O)Nc2nc3ccc(OC)cc3s2)cc1	-14.5% (inactive)	
O=C(Nc1ccc(-c2nc3ccccc3s2)cc1)C1=COCCO1		0.4 µM (active)
O=C(Nc1ccccc1C(=O)O)c1ccc(NC(=O)C2CC2)cc1		4.49 µM (active)
CC(C)c1ccc(C(=O)Nc2ccc(-c3nc4ccccc4s3)c(Cl)c2)cc1	-49.5% (inactive)	
Cc1ccc2sc(-c3ccc(N)cc3)nc2c1		0.798 µM (active)
CCCC(=O)Nc1nc2ccc(OCC)cc2s1		0.0798 µM (active)
COc1ccc(Br)cc1C(=O)Nc1ccc(C(=O)O)cc1	-10.9% (inactive)	
NC(=O)Cc1ccc2sc(-c3ccccc3)nc2c1		6.34 µM (active)
O=C(Nc1cccc(-c2nc3ccccc3s2)c1)C1=COCCO1	-15% (inactive)	
O=C(Nc1c(Cl)cc(Cl)cc1-c1nc2ccccc2s1)c1ccc(Br)o1		17.9 µM (active)
Nc1ccc2nc(-c3ccc(O)cc3)sc2c1		1.13 µM (active)
O=C(O)c1ccccc1NC(=O)c1ccccc1Nc1ccccc1	-13.6% (inactive)	
COc1ccc2nc(NC(=O)c3ccc(NS(=O)(=O)c4cccs4)cc3)sc2c1	55.4% (inactive)	
CCn1c(C)nc2cc(-c3nc4n(n3)Cc3ccccc3-4)ccc21		0.0711 µM (active)
O=C(Nc1ccccc1C(=O)O)c1cccc(S(=O)(=O)Nc2ccc(Br)cc2)c1	14% (inactive)	
Cc1ccc(S(=O)(=O)N2CCOCC2)cc1C(=O)Nc1ccccc1C(=O)O	-25.2% (inactive)	
COc1c(C)cccc1C(=O)Nc1ccc(-c2nc3ccccc3s2)c(Cl)c1		7.11 µM (active)
Cc1ccc(NS(=O)(=O)c2ccc(Cl)c(C(=O)Nc3cccc(C(=O)O)c3)c2)cc1	2.08% (inactive)	
Nc1ccc(-c2nc3ccc(N)cc3s2)cc1		0.565 µM (active)
Nc1ccccc1C(=O)Nc1cccc(C(=O)O)c1		12.6 µM (active)

— PubChem BioAssay AID602474 (National Center for Advancing Translational Sciences (NCATS), 2012)
